From PubChem BioAssay AID2205 (University of Pittsburgh Molecular Library Screening Center, 2009) come the findings set out here.

Out of some 200,000 compounds screened, about 1,600 (0.8%) were called active.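 The calls were made as follows: active = plate Z-score above 3 for both tubulin-high and condensed-nucleus cell shares, with cell loss under 80%, at 10 µM; inactive = the rest, inconclusive results apart.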 What follows is part of a selection rich in actives, with near analogues and random picks from the rest.

The nature of this assay: microtubule stabilizers in HeLa cells, primary screen, imaging, high-content imaging (AID 2205).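 As to % tubulin-high responders: anti alpha tubulin signal scored within the nucleus-defined area of each cell.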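 As to toxicity: 0% = mean cell density of plate MIN control wells and 100% = no cells.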 Conditions: HeLa tubulin immunostaining HCS, 24 h, at 10 µM; % Hoechst-high responders: measured here: nuclear condensation Hoechst responders, stronger effect = higher value, share of cells brighter than vehicle mean+2SD; % tubulin-high responders: stronger effect = higher value, share of cells brighter than vehicle mean+2SD; toxicity: measured here: cytotoxicity by cell density.
For `C=CCn1c(CC(=O)Nc2cccc(OC)c2)nnc1SCC(=O)NC1CCCCC1`, the % Hoechst-high responders was found to be 1.48%, the % tubulin-high responders is 3.27% (inactive) and the toxicity is 1.42%.

On to `O=C(/C=C/c1ccc(Cl)c([N+](=O)[O-])c1)c1cccnc1`, for which the % Hoechst-high responders was found to be 0.942%, the % tubulin-high responders was 1.22% (inactive) and the toxicity came out at 2.98%.

Turning to `COc1ccccc1NC1=NC2(CCCC2)N=C(N)N1`, the % Hoechst-high responders was 1.77%, the % tubulin-high responders was 2.5% (inactive) and the toxicity worked out at 14.7%.

In the case of `CC1=C(C(=O)OCc2ccccc2)C(c2ccco2)n2ncnc2N1` (configuration not stated), the % Hoechst-high responders is 2.47%, the % tubulin-high responders was 2.96% (inactive) and the toxicity was 10.1%.

For the compound `COc1ccc(C2=NN(C(=O)CCC(=O)O)C(c3cccs3)C2)cc1OC` (configuration not stated), the % Hoechst-high responders was 0.575%, the % tubulin-high responders was 2.36% (inactive) and the toxicity was 4.5%.

Regarding `COc1cc2c(cc1OC)CN(C(=O)c1cc(=O)c3ccccc3o1)CC2`, the % Hoechst-high responders turned out to be 50.5%, the % tubulin-high responders is 42.7% (active) and the toxicity is 31.7%.

As to `COc1cccc(-n2c(SCC(=O)NC3CCCCC3)nc3n[nH]c(C)c3c2=N)c1`, the % Hoechst-high responders came to 11.3%, the % tubulin-high responders was 18.4% (active) and the toxicity amounted to 62.6%.

`CSc1ccc(/C=N\NC(=O)CC(=O)NC(C)C)cc1`: the % Hoechst-high responders was 1.95%, the % tubulin-high responders was 3.08% (inactive) and the toxicity is 8.56%.

Turning to `COc1ccc(Nc2cc(C)nc(-n3nc(C)cc3C)n2)cc1`, the % Hoechst-high responders turned out to be 25.7%, the % tubulin-high responders was 11.5% (inactive) and the toxicity came to 60.4%.

For `Cc1ccc(NC(=O)CC2S/C(=N/N=C3\CCCc4ccccc43)NC2=O)cc1` (configuration not stated), the % Hoechst-high responders is 2.08%, the % tubulin-high responders was 1.84% (inactive) and the toxicity turned out to be 8.37%.

Turning to `COc1ccc(Nc2nc(-c3ccccc3)cs2)cc1`, the % Hoechst-high responders came to 2.53%, the % tubulin-high responders is 3.24% (inactive) and the toxicity stood at 3.05%.

In the case of `Fc1c(F)c(C(F)(F)F)c(F)c(F)c1N1CCN(c2ccc3nnc(C(F)(F)F)n3n2)CC1`, the % Hoechst-high responders was determined as 7.05%, the % tubulin-high responders is 6.71% (active) and the toxicity came to 8.52%.

For the compound `COc1ccc(C2=NOC(C(=O)NCc3ccco3)C2)cc1OC` (configuration not stated), the % Hoechst-high responders was 22.4%, the % tubulin-high responders is 39.6% (active) and the toxicity is 66.2%.

Regarding `COc1ccc(N2CCN(C(=O)C3CCN(S(=O)(=O)c4ccc(C)cc4)CC3)CC2)cc1`, the % Hoechst-high responders came out at 2.46%, the % tubulin-high responders was 4.98% (inactive) and the toxicity is 9.28%.

In the case of `COc1ccccc1-c1nc(C#N)c(N2CCC(C(N)=O)CC2)o1`, the % Hoechst-high responders was determined as 1.21%, the % tubulin-high responders was 0.805% (inactive) and the toxicity is 3.26%.

As to `O=C(CSc1ccccn1)Nc1nc2c(ccc3ccccc32)s1`, the % Hoechst-high responders was 1.64%, the % tubulin-high responders is 2.26% (inactive) and the toxicity came out at 7.1%.

`CCOC(=O)c1nc(-c2ccc3c(c2)OCO3)[nH]c1C`: the % Hoechst-high responders was 10.2%, the % tubulin-high responders is 26.6% (active) and the toxicity turned out to be 43%.

For `O=S(=O)(c1cccc(C(F)(F)F)c1)N1CCN(c2cnccn2)CC1`, the % Hoechst-high responders came to 2.29%, the % tubulin-high responders was 4.64% (inactive) and the toxicity amounted to 6.14%.

For the compound `COc1ccc2nc(Nc3nc4ccc(NC(C)=O)cc4s3)sc2c1`, the % Hoechst-high responders was 3.35%, the % tubulin-high responders is 5.83% (inactive) and the toxicity was 4.23%.

Regarding `O=C(Cn1nnc(-c2ccccc2)n1)N/N=C/c1ccc(-c2ccc(Cl)cc2)o1`, the % Hoechst-high responders is 2.75%, the % tubulin-high responders is 3.12% (inactive) and the toxicity was found to be 5.19%.

Consider `CCCCCCCCCCOC(=O)C[N+](C)(C)CC1CCCCC1O` (configuration not stated), for which the % Hoechst-high responders came to 2.44%, the % tubulin-high responders is 1.85% (inactive) and the toxicity was 7.67%.

For `COc1ccc(OC)c(/C=C/C(=O)OCC(=O)Nc2ccc3c(c2)OCCO3)c1`, the % Hoechst-high responders came to 20.4%, the % tubulin-high responders was 17.6% (active) and the toxicity came out at 25.4%.

Regarding `CCCC(=O)Nc1nc2ccc(NC(=O)c3c(F)c(F)c(OC)c(F)c3F)cc2s1`, the % Hoechst-high responders was 44.1%, the % tubulin-high responders was 12.2% (active) and the toxicity was determined as 35.6%.

With `COc1ccc(/C=C/CN2CCN(Cc3ccc(C)cc3)C(CCO)C2)cc1` (configuration not stated), the % Hoechst-high responders stood at 2.01%, the % tubulin-high responders is 6.04% (inactive) and the toxicity stood at 4.33%.

With `CC(=O)N1C(=O)/C(=C2\SC(=S)N(NC(=O)c3ccc(O)cc3)C2=O)c2ccccc21`, the % Hoechst-high responders stood at 2.97%, the % tubulin-high responders is 2.55% (inactive) and the toxicity amounted to 3.4%.

For the compound `COc1ccc(C(=O)Nc2ccc(F)cc2F)cc1`, the % Hoechst-high responders was 1.66%, the % tubulin-high responders is 1.84% (inactive) and the toxicity was 2.01%.

Turning to `CCCc1nc2c(c(=O)c3ccccc3n2C)c(=O)n1C1CCCCCC1`, the % Hoechst-high responders amounted to 3.07%, the % tubulin-high responders was 3.44% (inactive) and the toxicity stood at 9.47%.

Consider `COC(=O)c1ccccc1NS(=O)(=O)c1ccc2[nH]c(=O)[nH]c2c1`, for which the % Hoechst-high responders came to 5.36%, the % tubulin-high responders is 4.9% (inactive) and the toxicity came out at 0.144%.

In the case of `COc1ccccc1C1SCCN1C(=O)c1ccc([N+](=O)[O-])cc1` (configuration not stated), the % Hoechst-high responders stood at 3.5%, the % tubulin-high responders is 3.9% (inactive) and the toxicity is 3.11%.

`COc1ccc(C)cc1NC(=O)CSc1nnc(CC(=O)Nc2ccccc2F)n1C`: the % Hoechst-high responders came out at 1.3%, the % tubulin-high responders was 2.49% (inactive) and the toxicity came out at 3.08%.

Consider `Cn1c2ccccc2c(=O)c2c(=O)n(Cc3ccco3)c(COc3ccccc3)nc21`, for which the % Hoechst-high responders is 17%, the % tubulin-high responders was 15.2% (active) and the toxicity was 19.6%.

Turning to `O=C(/C=C/c1cccs1)NCc1cccnc1`, the % Hoechst-high responders worked out at 2.05%, the % tubulin-high responders is 2.55% (inactive) and the toxicity turned out to be 5.06%.

As for `CSc1nc(N(C)NC(=O)c2cccc(C)c2)c2ccccc2n1`, the % Hoechst-high responders was found to be 33.9%, the % tubulin-high responders was 13.4% (inactive) and the toxicity stood at 39.2%.

For `COC(=O)C1=C(C)OC(N)=C(C#N)C1c1cc(OC)ccc1OC` (configuration not stated), the % Hoechst-high responders amounted to 4.1%, the % tubulin-high responders is 4.68% (inactive) and the toxicity is 10.9%.

`COc1ccc(CC(NC(C)=O)C(=O)NC2CCN(C(=O)C3CC3)CC2)cc1OC` (configuration not stated): the % Hoechst-high responders is 1.12%, the % tubulin-high responders was 2.29% (inactive) and the toxicity came out at 9.53%.

Consider `Nc1ccc(Nc2ccccc2)cc1`, for which the % Hoechst-high responders came out at 2.02%, the % tubulin-high responders is 3.57% (inactive) and the toxicity was determined as 3.51%.

In the case of `Cc1nn(CC2CC2)c(=O)n1N(C)c1ncc(C(F)(F)F)cc1Cl`, the % Hoechst-high responders was determined as 3.3%, the % tubulin-high responders was 5.71% (inactive) and the toxicity worked out at 3.78%.

Consider `O=c1[nH]c(N2CCN(Cc3ccc4c(c3)OCO4)CC2)nc2c1CCCC2`, for which the % Hoechst-high responders stood at 3.51%, the % tubulin-high responders was 5.89% (inactive) and the toxicity is 3.65%.

For the compound `O=C(COC(=O)c1cnc(Cl)c(Cl)c1)NCc1ccco1`, the % Hoechst-high responders is 2.45%, the % tubulin-high responders is 2.71% (inactive) and the toxicity is 7.79%.

`Fc1ccc2c(c1)C(c1cccnc1)=NNC(c1cccs1)=N2`: the % Hoechst-high responders was found to be 34.4%, the % tubulin-high responders was 13.2% (active) and the toxicity was 33.1%.

Regarding `Cc1c(/C=N/N2C(=O)C3C4C=CC(C4)C3C2=O)c2ccccc2n1C` (configuration not stated), the % Hoechst-high responders is 1.92%, the % tubulin-high responders is 5.53% (inactive) and the toxicity was found to be 6.18%.

On to `Cc1cccc(C)c1NC(=O)C(c1ccccc1)N1CC(=O)Nc2ccccc21` (configuration not stated), for which the % Hoechst-high responders turned out to be 2.09%, the % tubulin-high responders was 3.96% (inactive) and the toxicity stood at 8.51%.

`O=C(COC(=O)/C=C/c1nc2ccccc2s1)Nc1ccccc1Oc1ccccc1`: the % Hoechst-high responders worked out at 2.41%, the % tubulin-high responders is 2.82% (inactive) and the toxicity turned out to be 3.33%.

In the case of `COc1cccc(OC)c1C(=O)Nc1ccc(N2CCCCC2)cc1`, the % Hoechst-high responders was determined as 2.3%, the % tubulin-high responders is 2.03% (inactive) and the toxicity was determined as 6.37%.

Regarding `O=C(CCN1C(=O)/C(=C/c2cccs2)SC1=S)NNC(=O)c1cccc(O)c1`, the % Hoechst-high responders amounted to 1.28%, the % tubulin-high responders is 1.78% (inactive) and the toxicity turned out to be 8.2%.

In the case of `COc1ccc(CN(C)C(C)C(=O)NC2CCCc3ccccc32)cc1` (configuration not stated), the % Hoechst-high responders worked out at 4.92%, the % tubulin-high responders was 11.4% (active) and the toxicity came out at 14%.

Consider `O=c1ccc2cc(S(=O)(=O)N3CCN(c4ccccc4)CC3)ccc2o1`, for which the % Hoechst-high responders came to 1.39%, the % tubulin-high responders was 0.945% (inactive) and the toxicity was determined as 5.98%.

`CCOc1ccc(NC(=O)CCC(=O)N/N=C/c2ccc([N+](=O)[O-])s2)cc1`: the % Hoechst-high responders came out at 1.9%, the % tubulin-high responders is 4.38% (inactive) and the toxicity stood at 12.5%.

Consider `O=[N+]([O-])c1cccc(Nc2c3ccccc3nc3ccccc23)c1`, for which the % Hoechst-high responders was 32.2%, the % tubulin-high responders was 22% (active) and the toxicity was 46.2%.
